According to PubChem BioAssay (NCI):
Compounds without any hit were thinned out: in the full panel of roughly 83,000, 20% have a hit.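 Values shown are percent growth following 48 h exposure of cells in 96-well plates to a single concentration of compound; below 10 was considered active.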 A number with no mark means an inactive call. Active and inactive are the calls of the source.

Experiments:
Experiment in all cases: NCI-60 one-dose screen, 48 h (100 = growth as untreated, 0 = no growth, -100 = all killed)
Settings in all cases: 10 µM unless noted
NCI-H23 lung = system: NCI-H23 lung
NCI-H226 lung = system: NCI-H226 lung
NCI-H322M lung = system: NCI-H322M lung
HOP-62 NSCLC = system: HOP-62 NSCLC
NCI-H460 lung = system: NCI-H460 lung
HOP-92 NSCLC = system: HOP-92 NSCLC
A549/ATCC NSCLC = system: A549/ATCC NSCLC
786-0 renal = system: 786-0 renal
COLO 205 colon = system: COLO 205 colon
DU-145 prostate = system: DU-145 prostate
K-562 leukemia = system: K-562 leukemia
MALME-3M melanoma = system: MALME-3M melanoma
MDA-MB-231 breast = system: MDA-MB-231 breast
SF-268 CNS = system: SF-268 CNS
UACC-257 melanoma = system: UACC-257 melanoma
M14 melanoma = system: M14 melanoma
RXF 393 renal = system: RXF 393 renal
SF-295 CNS = system: SF-295 CNS
SF-539 CNS = system: SF-539 CNS
NCI-H522 lung = system: NCI-H522 lung

Compound | growth (NCI-H23 lung) [%] | growth (NCI-H226 lung) [%] | growth (NCI-H322M lung) [%] | growth (HOP-62 NSCLC) [%] | growth (NCI-H460 lung) [%] | growth (HOP-92 NSCLC) [%] | growth (A549/ATCC NSCLC) [%] | growth (786-0 renal) [%] | growth (COLO 205 colon) | growth (DU-145 prostate) [%] | growth (K-562 leukemia) [%] | growth (MALME-3M melanoma) | growth (MDA-MB-231 breast) [%] | growth (SF-268 CNS) [%] | growth (UACC-257 melanoma) | growth (M14 melanoma) | growth (RXF 393 renal) [%] | growth (SF-295 CNS) [%] | growth (SF-539 CNS) [%] | growth (NCI-H522 lung) [%]
CC[C@@H]1O[C@H](O[C@@H](c2cnc[nH]2)[C@H](NC(=O)c2nc([C@H](CC(N)=O)NC[C@@H](N)C(N)=O)nc(N)c2C)C(=O)N[C@H](C)[C@H](O)[C@H](C)C(=O)N[C@@H](C(=O)NCCc2nc(-c3nc(C(=O)NCCCCN=C(N)N)cs3)cs2)[C@@H](C)O)[C@H](O[C@@H]2O[C@H](CO)[C@H](O)[C@H](OC(N)=O)[C@@H]2O)[C@H](C)[C@@H]1C | 20.9 | 13 | 105 | 15.6 | 12.5 | 11.4 | 36.6 | 25.4 | 64.2% | 49.4 | 82 | 45% | 88.7 | 23.1 | 70.9% | 39.2% | – | – | – | –
COc1cc(C(=O)Oc2ccccc2OC(=O)c2cc(OC)c(OC)c(OC)c2)cc(OC)c1OC | 86.8 | 107 | 108 | 88.1 | 114 | 83.4 | 85.3 | 118 | 103% | 109 | 100 | 130% | 85.5 | 84 | 86.7% | 116% | 89.5 | 115 | 88.5 | –
N#C/C(=C\c1ccc(-c2ccc(Cl)c(Cl)c2)o1)c1nc(-c2ccco2)cs1 | 86.6 | 81.5 | 79.8 | 79.9 | 87.7 | 109 | 113 | 110 | 106% | 114 | 113 | 89.1% | 84.1 | 97.2 | 118% | 99.3% | 121 | 98.7 | 101 | –
O=C1C=C(O)C(=O)C(CC2=C(O)C(=O)C=C(O)C2=O)=C1O | 113 | 102 | 105 | 104 | 104 | 109 | 92 | – | 115% | 110 | 106 | 108% | 95.8 | 100 | 105% | 104% | 110 | – | 88.5 | –
Cc1[nH]c(-c2ccc3cc[nH]c3c2)c2c1C(=O)CCCC2 | 49.3 | 52.4 | 50.4 | 32.3 | 66.8 | 37.1 | 51.9 | 50.5 | 40.6% | 79.1 | 26.2 | 56.2% | 43.2 | 64.8 | 47.7% | 51.6% | 68.1 | 38.8 | 48.6 | –
CN(Cc1cc(Cl)cc(Cl)c1O)Cc1cc(Cl)cc(Cl)c1O | 76.9 | 71.5 | 54.9 | 54.6 | 45.6 | 92.5 | 61.2 | 94.7 | 99.5% | 68.9 | 98.5 | 92.7% | 78.5 | 62.6 | 82.4% | 71% | 81.8 | 58.1 | 81.9 | –
CCN1CCC2(CC1)NC(=O)c1c(c3ccc(Cl)c(Cl)c3n1C)C2C#N (stereo unspecified) | 70 | 72 | 57 | 62 | 54.6 | – | 52.1 | 63.7 | -31.4% (active) | 72.7 | 23.3 | -6.1% (active) | 60.5 | 51.4 | -5.12% (active) | -38.5% (active) | 76.6 | 70.8 | 52 | –
CC[C@H]1OC(=O)[C@H](C)[C@@H](O[C@H]2C[C@@](C)(OC)[C@@H](O)[C@H](C)O2)[C@H](C)[C@@H](O[C@@H]2O[C@H](C)C[C@H](N(C)C)[C@H]2O)[C@](C)(O)C[C@H](C)CN(C)[C@H](C)[C@@H](O)[C@]1(C)O | 93.7 | 103 | 104 | 97.7 | 102 | – | 104 | 91.7 | 45.6% | 109 | 108 | 92% | 55.2 | 99.1 | 124% | 96.4% | 85.5 | 108 | 102 | 104
